Drawing on PubChem BioAssay (EPA / NIEHS), this text covers outcome and AC50 for five compounds.

The term AC50 denotes the midpoint of the concentration-response curve, whichever way the signal moves.

Records with an inconclusive call do not appear. Active and inactive are the calls of the source. The calls were made as follows: active = hit-call score of the fitted dose curve at least 0.9, where 1 is the maximum; inconclusive = response in the unintended direction; inactive = score below 0.9.

In this assay the target is human Adenosine Transporter (Adot), SLC29A1 (gene 2030) (UniProt Q99808). Put plainly: NVS_TR_hAdoT: NovaScreen (NVS) Transporter Assay for human Adenosine Transporter (Adot) (AID 2283368). Here is the method: NVS_TR_hAdoT is a biochemical, single-readout assay that uses extracted gene-proteins from U937 in a cell-free assay. Measurements were taken 1 hour after chemical dosing in a 96-well plate.NVS_TR_hAdoT is one of one assay component(s) measured or calculated from the NVS_TR_hAdoT assay. It is designed to make measurements of radioligand binding, a form of binding reporter, as detected with scintillation counting signals by Filter-based radiodetection technology.Data from the assay component NVS_TR_hAdoT was analyzed into 1 assay endpoint. This assay endpoint, NVS_TR_hAdoT, was analyzed in the positive analysis fitting direction relative to DMSO as the negative control and baseline of activity. Using a type of binding reporter, loss-of-signal activity can be used to understand changes in the binding as they relate to the gene SLC29A1. Furthermore, this assay endpoint can be referred to as a primary readout, because the performed assay has only produced 1 assay endpoint. To generalize the intended target to other relatable targets, this assay endpoint is annotated to the transporter intended target family, where the subfamily is nucleoside transporter.
Chain of human Adenosine Transporter (Adot), SLC29A1 (gene 2030) (Q99808 whole entry, looked up): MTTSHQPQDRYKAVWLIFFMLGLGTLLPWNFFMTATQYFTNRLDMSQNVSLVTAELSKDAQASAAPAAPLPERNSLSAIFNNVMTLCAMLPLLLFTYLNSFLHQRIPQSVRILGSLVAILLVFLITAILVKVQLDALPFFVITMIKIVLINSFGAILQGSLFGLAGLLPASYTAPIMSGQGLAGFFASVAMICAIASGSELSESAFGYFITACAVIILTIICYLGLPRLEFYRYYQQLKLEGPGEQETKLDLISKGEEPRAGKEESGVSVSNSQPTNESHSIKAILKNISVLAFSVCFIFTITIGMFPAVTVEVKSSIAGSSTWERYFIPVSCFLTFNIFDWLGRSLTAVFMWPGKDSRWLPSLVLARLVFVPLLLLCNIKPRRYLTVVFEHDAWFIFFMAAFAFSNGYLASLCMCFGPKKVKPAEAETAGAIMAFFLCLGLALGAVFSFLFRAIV
Binding assays used specific radioligands (tritiated, iodinated) with non-radioactive competitive displacement ligands in agonist or antagonist protocols (as indicated) and various reference compounds and inhibitors to titrate specific binding to receptors and transporters. Most enzyme assays (CYPs, kinases, phosphatases, proteases, HDACs) used recombinant protein and specific substrates (fluorescence mostly, some colorimetric and radioactive) and inhibitors, followed by a biochemical separation of substrate and product. All assays for the biochemical HTS were initially run in duplicate at a single concentration (10 uM for CYP450 assays and 25 uM for all others). Assay-chemical combinations meeting a pre-defined threshold (e.g., 30% inhibition and other criteria defined below) were then run in singleton concentration-response format with maximum concentration of 20 uM for CYPs and 50 uM for all others. Each assay was run with positive and negative controls, and concurrent controls on every plate. The follow-up (secondary) screen tested active chemical-pairs in concentration series, as well as a few additional assays not tested in the primary screen, some selected negative inactives, and several cases re-run in the concentration series for confirmatory purposes.
Take `CCC(=C(c1ccc(O)cc1)c1ccc(OCCN(C)C)cc1)c1ccccc1`: the call was inactive.

Take `Cc1oc(-c2ccccc2)nc1CCOc1ccc(C[C@H](Nc2ccccc2C(=O)c2ccccc2)C(=O)O)cc1`: the AC50 is 20.8 µM (active).

On to `Oc1cc2ccccc2c2ccccc12`, for which the result was inactive.

Turning to `CC#C[C@]1(O)CC[C@H]2[C@@H]3CCC4=CC(=O)CCC4=C3[C@@H](c3ccc(N(C)C)cc3)C[C@@]21C`, the outcome was inactive.

As to `CCCOc1sc(C(=O)N2CCC(c3cc(CN)ccc3F)CC2)c(C)c1Br`, the AC50 was 18.8 µM (active).
